Measured values reported in publication PMC4336329 (PLoS ONE, 2015).
Out of some 310,000 compounds screened, about 14,000 (4.5%) showed an effect of 50% or more. The effect is printed as a negative number. The sample holds strong results, similar compounds and a random draw of the others, so the mix is not that of the screen.

Target: human ether-à-go-go-related gene (hERG) potassium channel (human, UniProt Q12809)
Experiment: primary screen, population patch clamp on CHO cells stably expressing hERG; higher = less effect of the substance
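Note: peak tail current of the secondary pulse compared with the same well before compound.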

human ether-à-go-go-related gene (hERG) potassium channel, sequence (Q12809 whole entry, looked up): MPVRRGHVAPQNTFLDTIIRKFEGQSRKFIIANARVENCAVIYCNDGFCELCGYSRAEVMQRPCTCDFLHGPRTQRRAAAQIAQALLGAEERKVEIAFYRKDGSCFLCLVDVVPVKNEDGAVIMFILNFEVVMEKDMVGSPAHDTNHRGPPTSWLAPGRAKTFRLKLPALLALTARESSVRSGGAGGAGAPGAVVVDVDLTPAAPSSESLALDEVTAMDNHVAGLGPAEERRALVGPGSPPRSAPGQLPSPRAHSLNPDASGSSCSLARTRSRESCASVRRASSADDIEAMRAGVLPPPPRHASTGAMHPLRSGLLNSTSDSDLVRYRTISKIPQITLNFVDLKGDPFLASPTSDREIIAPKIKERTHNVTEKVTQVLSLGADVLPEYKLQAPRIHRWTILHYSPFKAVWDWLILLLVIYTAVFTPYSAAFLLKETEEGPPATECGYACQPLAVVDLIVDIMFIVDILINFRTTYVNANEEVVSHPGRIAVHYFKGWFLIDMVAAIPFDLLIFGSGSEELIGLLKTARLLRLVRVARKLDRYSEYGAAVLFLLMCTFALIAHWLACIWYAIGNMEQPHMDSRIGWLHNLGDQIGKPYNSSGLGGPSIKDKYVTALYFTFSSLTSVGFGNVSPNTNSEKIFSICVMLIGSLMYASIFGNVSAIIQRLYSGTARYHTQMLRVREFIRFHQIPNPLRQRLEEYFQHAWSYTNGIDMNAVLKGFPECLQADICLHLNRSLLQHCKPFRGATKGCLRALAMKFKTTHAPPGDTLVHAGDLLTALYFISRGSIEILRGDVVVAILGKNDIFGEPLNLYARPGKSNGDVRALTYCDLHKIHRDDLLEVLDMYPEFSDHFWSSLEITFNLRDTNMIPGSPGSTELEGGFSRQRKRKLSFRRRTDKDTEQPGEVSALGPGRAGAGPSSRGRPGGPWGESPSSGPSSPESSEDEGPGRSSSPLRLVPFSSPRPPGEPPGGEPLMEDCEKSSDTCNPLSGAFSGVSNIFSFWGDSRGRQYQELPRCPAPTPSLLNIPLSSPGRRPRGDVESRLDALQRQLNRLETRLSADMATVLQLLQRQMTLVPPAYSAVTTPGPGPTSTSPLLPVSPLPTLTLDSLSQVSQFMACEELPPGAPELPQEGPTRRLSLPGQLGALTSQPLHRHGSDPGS

Row | Structure (SMILES) | hERG current change (%, negative = inhibition) at 10uM [%]
1 | COC(=O)c1sccc1NC(=O)c1cc(OC)c(OC)c(OC)c1 | 3.09
2 | OCC(O)CSc1nc(-c2ccccc2)nc2c1CCC2 (stereo not drawn) | 2.22
3 | CCOc1ccc(C(=O)CCC(=O)N(CC)CC(=O)NCc2ccc(Cl)cc2)cc1 | -70.3
4 | O=C(c1ccc(Cl)cc1[N+](=O)[O-])N1CCN(c2ccccn2)CC1 | -34
5 | CC1CCN(CCCNC(=O)c2ccc3c(=O)n(Cc4ccc(Cl)cc4)c(=S)[nH]c3c2)CC1 | -68.4
6 | CCOC(=O)C(CCCCCOc1ccc([N+](=O)[O-])cc1)C(=O)OCC | -50.4
7 | O=C(CSc1oc(-c2ccco2)nc1S(=O)(=O)c1ccc(Cl)cc1)NCC1CCCO1 (stereo not drawn) | -41.3
8 | CCOc1ccc(CN(C)C(=O)c2ccc(=O)[nH]c2)cc1 | 16.6
9 | CCC(=O)N(C)CCc1cc2c(c(OC)c1/C=N/Nc1ccc(C(=O)O)cc1)OCO2 | -1.63
10 | O=C(c1cc(-c2ccco2)nc2ccccc12)N1CCN(Cc2ccccc2)CC1 | -42.8
11 | Cc1ccc2c(c1)NC(=O)C(CC(=O)NCc1ccc(F)cc1)O2 (stereo not drawn) | -9.72
12 | COCCCNC(=O)c1cc2cc3cc(OC)ccc3nc2o1 | -12.9
13 | Cc1ccc(S(=O)(=O)c2nc(S(C)(=O)=O)sc2N2CCC(C(N)=O)CC2)cc1 | 7.6
14 | CSCCC(NC(=O)c1ccccc1Br)C(=O)N1CCN(C(C)=O)CC1 (stereo not drawn) | 8.22
15 | CCCCC(CCC(=O)Nc1ccccc1C(=O)OCC)C(=O)O (stereo not drawn) | -3.09
16 | N=c1c(C(=O)NCCc2ccccc2)cc2c(=O)n3ccccc3nc2n1Cc1ccco1 | -77.9
17 | Cc1ccc(C(=O)N2CCN(c3ncnc4c(-c5ccccc5)nsc34)CC2)cc1 | 18.1
18 | CN(Cc1ccccc1)C(=O)COC(=O)c1ccccc1Nc1ccccc1 | 13
19 | c1csc(-c2nc3ccccn3c2NC2CCCCC2)c1 | 8.81
20 | Cc1cccn2c(=O)c3cc(C(=O)NCCc4ccccc4)c(=N)n(Cc4ccco4)c3nc12 | -74
21 | CCOc1ccc(NC(=O)CN2CCN(CC(=O)Nc3ccc(C(N)=O)cc3)CC2)cc1 | -72.6
22 | O=C(NNc1ccc([N+](=O)[O-])cc1)C12CC3CC(CC(C3)C1)C2 | 19.5
23 | COc1ccc(C2/C(=C(/O)c3ccccc3)C(=O)C(=O)N2CCO)cc1 (stereo not drawn) | -21.1
24 | O=S(=O)(c1ccccc1)c1ncc(C(F)(F)F)cc1O | 9

Row | Structure (SMILES) | hERG current change (%, negative = inhibition) at 10uM [%]
25 | Cc1ccsc1C(=O)C1CCCN(Cc2ccn[nH]2)C1 (stereo not drawn) | 6.96
26 | O=C(C1CCN(S(=O)(=O)c2ccc(Br)s2)CC1)N1CCc2ccccc21 | -46.8
27 | Nc1ccc2c(c1)nnn2-c1ccccc1 | -7.35
28 | Cc1ccc(S(=O)(=O)N2CCN(C(=O)CCC(=O)NCc3cccc(C(F)(F)F)c3)CC2)cc1 | -54.2
29 | O=C(c1ccc(F)cc1)N1CCCC(N2CCN(Cc3ccc4c(c3)OCO4)CC2)C1 (stereo not drawn) | -22.2
30 | CCOC(=O)C1CCN(C(=O)Cn2nc(C)n3nc(-c4ccc(CC)cc4)cc3c2=O)CC1 | 5.33
31 | O=C(Nc1ccccc1)c1ccccc1N=Cc1ccccc1O | 2.2
32 | C[C@H](NCCc1ccc(O)cc1)[C@H](O)c1ccc(O)cc1.Cl | 6.27
33 | CCC1CCCCN1Cc1ccc(OC)c(C)c1C (stereo not drawn) | -31.2
34 | CCOC(=O)C(NC(=O)CC)(Nc1ccccc1)C(F)(F)F (stereo not drawn) | 21.9
35 | COc1ccccc1Nc1nc(N)nc(CN2CCN(Cc3ccccc3)CC2)n1 | -73.2
36 | O=C(Nc1cccc2c1CCCC2)c1ccc(Cl)c([N+](=O)[O-])c1 | 5.81
37 | Cc1nc2ccc(C(=O)Nc3ccccc3Cl)cc2s1 | 10.5
38 | COc1ccc(CNc2ccc3c(c2)nc(C)n3C)cc1OC | -17.1
39 | Cc1ccc(C(=O)N2CCN(C(=O)c3ccccc3)C2c2ccc(N(C)C)cc2)cc1 (stereo not drawn) | -50.8
40 | O=C(COC(=O)c1cccc(-n2cnnn2)c1)c1ccccc1 | -4.63
41 | Cn1c(=O)c2c(nc(SCC(=O)NCC3CCCO3)n2Cc2ccc(F)cc2)n(C)c1=O (stereo not drawn) | -41.6
42 | CCC(C)N(C(=O)C(F)(F)F)C(C(=O)NC1CCCCC1)c1ccncc1 (stereo not drawn) | 7.62
43 | N=c1c2c(-c3ccccc3)c(-c3ccccc3)n(Cc3ccco3)c2ncn1CCCO | -68.5
44 | COc1nnc(-c2ccc(N3CCOCC3)c(NC(=O)c3ccccc3)c2)c2ccccc12 | -19.5
45 | CN(C)CCNc1nc(-c2ccco2)c2c(c1C#N)CC(C)(C)OC2 | -55.7
46 | CC(C)(C)c1ccc2c(c1)OC(C(=O)N/N=C/c1ccc([N+](=O)[O-])o1)CO2 (stereo not drawn) | -39.2
47 | CN1CCN(CCOCCOc2c(Cl)cc(Cl)cc2Cl)CC1.O=C(O)C(=O)O | -26.9
48 | Cc1cc(Cl)ccc1NC(=S)N1CCN(Cc2ccc3c(c2)OCO3)CC1 | 4.84

Row | Structure (SMILES) | hERG current change (%, negative = inhibition) at 10uM [%]
49 | CCCCOC(=O)Cn1c2ccc(OC)cc2c2nc3ccccc3nc21 | -6.29
50 | CC12CCC(=O)N1C(C(=O)OCC(=O)Nc1cccc(Br)c1)CS2 (stereo not drawn) | 6.89
51 | CCc1c(C(=O)NCCc2cccc(C)c2)[nH]c(C)c1C(C)=O | 12.2
52 | CC(C)OC(=O)/C(=C/c1ccc2c(c1)c1ccccc1n2C)NC(=O)c1ccccc1 | -1.72
53 | O=C(COc1ccc(-c2ccccc2)cc1)N/N=C/c1cccnc1 | 7.95
54 | O=C(CCOc1ccccc1)N1CCN(S(=O)(=O)c2cccs2)CC1 | -9.15
55 | O=C(N/C(=C/c1ccccc1)C(=O)N1CCCCC1)c1ccccc1 | 29.9
56 | COCCCN(C(=S)Nc1cc(Cl)cc(Cl)c1)C(C)c1ccccn1 (stereo not drawn) | -38.8
57 | Cc1nc(N2CCN(C(=O)c3ccco3)CC2)c2c3c(sc2n1)CCCC3 | -64.1
58 | Cc1ccc(S(=O)(=O)N2CCC(C(=O)OCC(=O)NCCc3ccccc3)CC2)cc1C | -8.07
59 | N#Cc1nc(-c2cccc(Cl)c2)oc1N1CCC(C(N)=O)CC1 | 0.912
60 | CCOC(=O)CSc1ccc(C(=O)Nc2ccc(Cl)cc2)cn1 | 21.8
61 | CN=c1scc(-c2ccccc2F)n1/N=C(\C)c1cccnc1 | -28.9
62 | Cc1c(CNCCC2=CCCCC2)c(C(=O)O)c(C)n1Cc1ccccc1 | -13.3
63 | CCCCc1nc(N2CCNCC2)c(C#N)c2c1CSC(C)(C)C2 | -64.7
64 | O=C(/C=C/N1CCN(Cc2ccccc2)CC1)C(F)(F)F | 4.36
65 | CCC1CCCCN1CCCNC(=O)c1cn(C)c2ccc(S(=O)(=O)N3CCOCC3)cc2c1=O (stereo not drawn) | 21.3
66 | Cc1ccc(-n2cc(CN3CCNC(=O)CC3)c(-c3cccc(C)c3)n2)cc1 | -0.817
67 | O=C(Cc1n[nH]c(=O)c2ccccc12)Nc1cccc(S(=O)(=O)N2CCCCCC2)c1 | -57.8
68 | CC(=O)c1cc(F)c(N2CCN(c3ccc([N+](=O)[O-])cc3F)CC2)cc1C | -12.3
69 | COc1ccc(F)cc1C(=O)C1CCCN(Cc2cn(C)c3ccccc23)C1 (stereo not drawn) | -39.5
70 | CN1CCN(C2=Cc3ccccc3Sc3cc(F)c(F)cc32)CC1.CS(=O)(=O)O | -22.5
71 | Cc1occc1-c1nnc(SCCNCCO)o1.O=C(O)C(=O)O | 63.6
72 | CCOC(=O)c1cc(C(=O)n2cc(Cl)cn2)nn1C | 10.6

Row | Structure (SMILES) | hERG current change (%, negative = inhibition) at 10uM [%]
73 | CC(=O)NNC(=O)CCn1c2c(c3ccccc31)CCCC2 | 9.01
74 | COc1cc(CNC2CCCC2)c(Br)cc1OCc1ccccc1.Cl | -72.1
75 | CC(=O)c1ccc(N(CC(=O)NCCc2ccccc2)C(=O)c2csnn2)cc1 | -52.4
76 | Cc1cc(C)c(Cn2c(=O)n(CCCC(=O)NCc3ccco3)c(=O)c3sccc32)c(C)c1 | 6.15
77 | Cc1nc(SCC(=O)NC2CCS(=O)(=O)C2)c2c(C)c(C)sc2n1 (stereo not drawn) | 6.15
78 | COc1cc(OC)c(CN2CCc3c([nH]c4ccccc34)C2)cc1Br | -54.9
79 | Cl.O=C(O)c1cc(S(=O)(=O)N2CCN(C(c3ccccc3)c3ccccc3)CC2)ccc1Cl | 14.7
80 | Cc1nnc(SCc2ccccc2)n1CC1CCCO1 (stereo not drawn) | 11.9
81 | N#CC1=CN(Cc2ccccc2)C=C(/C=N/Nc2ccccc2)C1 | -5.72
82 | O=NN1CCN(c2ccncc2S(=O)(=O)N2CCCCC2)CC1 | 10.6
83 | CCN(CC(=O)Nc1ccccc1OC)C(=O)c1ccc(N(C)S(=O)(=O)c2ccc(C)cc2)cc1 | -62.2
84 | Cc1nc2sc3c(c2c(=O)n1/N=C/c1ccco1)CCCC3 | 16.8
85 | COc1cc(/C=N\NC(=O)CNC(=O)C2COc3ccccc3O2)ccc1O (stereo not drawn) | -26.8
86 | O=C(C1CCCN(S(=O)(=O)c2cccs2)C1)N1CCC(N2CCCCC2)CC1 (stereo not drawn) | -61.7
87 | COc1ccc(-c2n[nH]c(=S)n2C2CCCCC2)cc1 | 20.2
88 | COc1ccccc1CCC(=O)Nc1ccc(S(=O)(=O)Nc2cc(C)nc(C)n2)cc1 | 12
89 | O=C(C1=C(O)C(=O)N(CC2CCCO2)C1c1ccc(Cl)cc1)c1ccco1 (stereo not drawn) | 12.3
90 | CC1(C)CC(=O)C2=C(C1)N(c1ccccc1C#N)C(N)=C(C#N)C2c1cccs1 (stereo not drawn) | -13
91 | CCNC(=S)N1CCN(c2nc(CC)nc3sc4c(c23)CCCC4)CC1 | -15.4
92 | CC(C)(C)[C@H]1C=C(C(=O)N2CCN(Cc3ccc4c(c3)OCO4)CC2)O[C@@H](OCCCCO)C1 | -23.4
93 | COCCCNC(=O)c1cc2c(-c3cccc(OC)c3)nn(C)c2s1 | -5.59
